The values that follow come from PubChem BioAssay (Tox21).

Values without a mark were called inactive. Calls of active or inactive are those of the source. Calls come from the whole dose curve.
% is set by controls: 0 for no effect and ±100 for the full control effect.

Sequence of Muscarinic acetylcholine receptor M1 (Homo sapiens) (P11229 whole entry, looked up): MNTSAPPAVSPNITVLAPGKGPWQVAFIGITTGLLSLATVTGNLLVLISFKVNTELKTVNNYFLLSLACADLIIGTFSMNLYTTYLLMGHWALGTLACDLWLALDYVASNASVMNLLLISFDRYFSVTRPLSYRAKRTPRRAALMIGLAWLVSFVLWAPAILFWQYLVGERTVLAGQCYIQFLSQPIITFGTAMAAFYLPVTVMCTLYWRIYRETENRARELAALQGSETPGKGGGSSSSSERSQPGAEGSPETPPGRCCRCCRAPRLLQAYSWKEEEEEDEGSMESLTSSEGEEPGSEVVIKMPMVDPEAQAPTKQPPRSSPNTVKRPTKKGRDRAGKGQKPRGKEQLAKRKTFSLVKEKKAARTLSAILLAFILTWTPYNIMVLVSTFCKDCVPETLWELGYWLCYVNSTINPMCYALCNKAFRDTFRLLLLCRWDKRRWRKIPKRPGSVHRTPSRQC

This experiment concerns the target Muscarinic acetylcholine receptor M1 (Homo sapiens) (UniProt P11229). As to the kind of experiment: Cholinergic receptor muscarinic 1 (CHRM1) small molecule agonists, cell-based qHTS assay (AID 1963589). Note: nearly all actives have a fitted effect of over 35% in size. The conditions noted are these: CHRM1-CHO cells, agonist mode, calcium flux fluorescence; series mostly up to 76.8 µM; activation: at the top concentration. An excerpt:
National Center for Advancing Translational Sciences [NCATS]
Division of Preclinical Innovation [DPI]
U.S. Environmental Protection Agency [EPA]
National Institutes of Environmental Health Sciences [NIEHS]
National Toxicology Program [NTP]
U.S. Food and Drug Administration [FDA]
The CHRM1 is a muscarinic receptor. This receptor plays a crucial role in learning and memory processes and has long been identified as a promising therapeutic target for the improvement of cognitive decline in Alzheimer's disease (AD). The CHRM1-CHO cell line stably expressing human muscarinic acetylcholine receptor M1 (CHRM1) can be used for screening agonists and antagonists of interactions between CHRM1 and its ligands. The CHRM1-CHO Calcium Flux Assay is a homogeneous fluorescence-based assay for detecting the intracellular calcium level using FDSS kinetic plate reader system.
CHRM1-CHO cells were dispensed at 1000 cells/3uL/well in 1536-well black-clear bottom plates using a Multidrop Dispenser. After the assay plates were incubated at a 37 C/5% CO2 incubator for 18 h, 3 uL of Dye Loading Buffer was transferred to the assay plate by a Flying Reagent Dispenser. The assay plates were incubated at 37 C for 1h. For agonist mode, 23 nL of compounds dissolved in DMSO, positive controls or DMSO only was transferred to the assay plate by a pin tool. […] Each test compound was measured at 15 concentrations in three independent runs.
For orientation: Quantitative high-throughput screening tests each substance at several concentrations.
For `C=C(C)C(=O)OCCOc1ccccc1`, the “activation” value was -0.628%.
Same read-out and setting: in the case of `Cc1[nH]cnc1C[C@H]1CCc2c(C)c3ccccc3n2C1=O` it was 1.51%; in that of `c1ccc(-c2nc[nH]c2-c2ccccc2)cc1`, 3.68% [at 35.3 µM].
As to `NCCc1ccn[nH]1`, the “activation” value is 0.89% [at 35.3 µM].
`CC(=O)N(CC(O)CO)c1c(I)c(C(=O)NCCO)c(I)c(C(=O)NCC(O)CO)c1I` (stereo not given): the “activation” value is -0.494% [at 35.3 µM].
Turning to `CCC(C)(C)c1ccc(CC(C)CN2C[C@@H](C)O[C@@H](C)C2)cc1` (stereo not given in full), the “activation” value was 5.5% [at 35.3 µM].
In the case of `COCCOC(=O)CC#N`, the “activation” value is 0.291%.
For the compound `O=[N+]([O-])c1cc[n+]([O-])cc1`, the “activation” value was 0.0376%.
Still for that read-out and setting: under `CCN(Cc1cccc(S(=O)(=O)O)c1)c1ccc(C(=C2C=CC(=[N+](CC)Cc3cccc(S(=O)(=O)O)c3)C=C2)c2ccc(O)cc2S(=O)(=O)[O-])cc1` stands 0.0069% [at 35.3 µM]; under `O/N=C/C=N/O`, 0.423%; under `CCOC(=O)c1ccc(C#Cc2ccc3c(c2)C(C)(C)CCS3)nc1`, 0.0102% [at 35.3 µM].
In the case of `CC1C2CC(CC2C2CCCC(O)C2)C1(C)C` (stereo not given), the “activation” value was 0.37%.
As to `COC(=O)CC(C)=O`, the “activation” value was 0.36%.
For `CC(O)CN` (stereo not given), the “activation” value is 0.199%.
Consider `C=CC(=C)CCCC(C)(C)OC(C)=O`, for which the “activation” value is -1.19%.
As for `C#CC(O)C(CC)CCCC` (stereo not given), the “activation” value is -0.769%.
`Brc1cc(Br)c(Oc2cc(Br)c(Br)cc2Br)cc1Br`: the “activation” value was 0.372% [at 35.3 µM].
Turning to `CSc1ccc(O)cc1C`, the “activation” value was -1.2%.
As for `CCCCCCCCCCCCCCCCN`, the “activation” value was 9.82% [at 35.3 µM].
Consider `C=CC(=O)OCC1CC2CC1C1CCC(COC(=O)C=C)C21` (stereo not given), for which the “activation” value is -0.344%.
The same measure, in the same setting: in the case of `CCCCCCCCCC[N+](C)(CCCCCCCCCC)CCC[Si](OC)(OC)OC` it was -0.339%; in that of `CCN(CCC#N)c1ccc(N=Nc2c(Cl)cc([N+](=O)[O-])cc2Cl)cc1`, -0.17%; in that of `CC(C)CCCCCCCOC(=O)c1ccc(C(=O)OCCCCCCCC(C)C)c(C(=O)OCCCCCCCC(C)C)c1`, -0.226%.
As to `CC(C)COC(=O)C(C)C`, the “activation” value is -0.126%.
Take `O=C1CCC(=O)N1Cl`: the “activation” value was 0.0064%.
On the same count and under the same terms, under `CSc1ccc(Oc2ccc(S(N)(=O)=O)cc2CN(C)C)cc1C` stands 0.237%; under `C[C@]12CCC(=O)C=C1CC[C@H]1[C@@H]3CC[C@](O)(C(=O)CO)[C@@]3(C)C[C@H](O)[C@@]12F`, -0.325% [at 35.3 µM].
As for `C[C@@H]1C[C@H]2[C@@H]3C[C@H](F)C4=CC(=O)C(Cl)=C[C@]4(C)[C@@]3(F)[C@@H](O)C[C@]2(C)[C@@]1(O)C(=O)CO`, the “activation” value is 0.298% [at 35.3 µM].
For the compound `On1ccccc1=S`, the “activation” value is 10.2%.
Regarding `CC(=O)Nc1ccc(OC(=O)c2ccccc2OC(C)=O)cc1`, the “activation” value is 1.11% [at 35.3 µM].
`O=C(O)CCc1nc2ccccc2[nH]1`: the “activation” value is -0.455% [at 35.3 µM].
As for `O=[N+]([O-])c1ccc(O)c2ncccc12`, the “activation” value was 1.41% [at 35.3 µM].
The same measure, in the same setting: in the case of `CCN1CCOCC1` it was -0.146%; in that of `Cc1ccc(C(=O)O)cc1[N+](=O)[O-]`, 0.221%.
`O=[N+]([O-])c1ccc(O)cc1`: the Potency result was “inactive”.
On to `Cc1ccccc1N=Nc1ccc(N=Nc2c(O)ccc3ccccc23)c(C)c1`, for which the “activation” value is 0.0256% [at 35.3 µM].
Turning to `CCCCCOC(=O)Nc1nc(=O)n([C@@H]2O[C@H](C)[C@@H](O)[C@H]2O)cc1F`, the “activation” value is -0.363% [at 35.3 µM].
Take `CC(C)(O)c1ccc(C(C)(C)O)cc1`: the “activation” value is -0.175%.
On the same count and under the same terms, under `CCCCC(CC)COCCCN` (stereo not given) stands 1%; under `CS(=O)(=O)c1ccc([C@@H](O)[C@@H](CF)NC(=O)C(Cl)Cl)cc1`, -0.285% [at 35.3 µM].
